# Data from PubChem BioAssay.
# The source made the active and inactive calls. Unless noted, how the calls were made is not given here.
# How the values were obtained:
# [1] = kinase inhibitors against Plasmodium liver-stage infection, cell-based, known kinase inhibitor set, luminescence, hepatoma host viability (AID 624392); conditions: Plasmodium liver stage in hepatoma cells, luciferase luminescence, concentration not given here; liver cell % of control: measured here: host liver cell viability; parasite % of control: stronger effect = lower value;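 further: infected cells incubated roughly two days before readout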
# [2] = modulators of glucocorticoid suppression of NF-kB, cell-based, luciferase, IL-1B stimulus, dexamethasone (AID 624486); conditions: NF-kB luciferase reporter, IL-1B + dexamethasone, luminescence; percent of negative control (+Dex): actives lie on both sides, concentration not given here; z-score: measured here: IL-1B alone, no Dex;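 on percent of negative control (+Dex): 100% = mean signal of vehicle control wells on the plate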
# [3] = kinase inhibitors altering Pseudomonas killing of worms, whole organism (AID 651566);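 further: tested at 14 µM; sign flipped so higher z means a lower ratio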; conditions: C. elegans killed by P. aeruginosa, survival ratio
# [4] = activators of macrophage pro-inflammatory response, cell-based, murine, luminescence (AID 652131); conditions: murine macrophage pro-inflammatory reporter, stronger effect = higher value
# [5] = biological target: Cellular tumor antigen p53 (Homo sapiens) (UniProt P04637); assay: kinase inhibitors altering GFP-p53 stability in HPV16-positive cells, imaging, known kinase inhibitor set, EGFP/DsRed ratio (AID 1053116); conditions: stronger effect = higher value; EGFP object count: measured here: GFP-p53 positive objects count;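 further: cells exposed to compounds for 24 h at 37 °C before reading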
# Chain of Cellular tumor antigen p53 (Homo sapiens) (P04637 whole entry, looked up): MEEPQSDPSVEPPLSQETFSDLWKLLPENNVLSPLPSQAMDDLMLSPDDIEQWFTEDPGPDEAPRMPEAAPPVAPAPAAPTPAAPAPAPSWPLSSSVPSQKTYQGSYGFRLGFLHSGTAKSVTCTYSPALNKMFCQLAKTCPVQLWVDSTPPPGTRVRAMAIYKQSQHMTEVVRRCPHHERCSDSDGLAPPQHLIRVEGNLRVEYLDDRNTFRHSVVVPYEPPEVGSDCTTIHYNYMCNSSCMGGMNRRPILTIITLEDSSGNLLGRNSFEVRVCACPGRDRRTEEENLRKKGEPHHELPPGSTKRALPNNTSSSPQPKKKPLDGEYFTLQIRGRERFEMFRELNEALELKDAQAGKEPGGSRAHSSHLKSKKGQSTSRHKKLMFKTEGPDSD
# [6] = IRF3 reporter activation in THP-1 macrophages, cell-based, PMA-stimulated THP-1, luminescence (AID 1053176); conditions: PMA-differentiated THP-1, IRF3 reporter luminescence; stronger effect = higher value
# [7] = survival rescue of mitochondrial mutant cells in low glucose, primary screen, MELAS cybrids, Rieske KO mouse fibroblasts, CellTiter-Glo (AID 1508586;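 active means mean z-score across replicates of 1.96 or higher in either the MELAS or the Rieske mutant cell line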;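 further: z relative to plate mean and SD of compound and empty wells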)
# [8] = MELAS cybrid survival, CellTiter-Glo 48 h, stronger effect = higher value
# [9] = Rieske KO mouse fibroblast survival, CellTiter-Glo 72 h
SMILES,liver cell % of control [1] [%],parasite % of control [1],percent of negative control (+Dex) [2],z-score [2],z-score [3],z-score [4],EGFP object count [5],EGFP/DsRed ratio [5],fraction signal [6],"z-score [7, 8]","z-score [7, 9]"
O=C1Nc2ccc(-c3cccnc3)cc2/C1=C\c1cc(Br)c(O)c(Br)c1,174,13.3% (inactive),102% (inactive),-0.125,0.98 (inactive),0.575 (inactive),1.5,0.0182 (inactive),-0.0065 (inactive),-0.192 (inactive),-0.185
CNC(=O)c1cc(-c2ccc(F)cc2)cc(-c2ccc(S(=O)(=O)N3CCCC3)cc2)c1N,102,80.4% (inactive),92% (inactive),-0.05,0.5 (inactive),-0.377 (inactive),6.5,0.244 (inactive),-0.007 (inactive),-0.388 (inactive),-0.623
c1ccc(Cc2nc3ccc(Nc4ncnc5ccccc45)cc3[nH]2)cc1,166,15.2% (inactive),83% (inactive),-0.365,1.34 (inactive),4.91 (inactive),5,0.119 (inactive),-0.007 (inactive),0.254 (inactive),-0.299
Nc1ncnc2occ(-c3ccc(NC(=O)Nc4cc(C(F)(F)F)cc(C(F)(F)F)c4)cc3)c12,58.8,11.2% (inactive),77.5% (inactive),-2.48,-0.205 (inactive),-1.51 (inactive),2,0.014 (inactive),-0.006 (inactive),-0.873 (inactive),-0.237
CCN(CC)Cc1ccc(Nc2nccc(-c3cnn4ncccc34)n2)cc1,52.3,12.5% (active),3% (active),-9.2,-0.59 (inactive),-2.04 (inactive),3,0.0517 (inactive),0.0075 (inactive),0.539 (inactive),1.65
CC(C)c1ccc(-c2cc(C3CNNC3c3ccccn3)ccn2)cc1 (stereo unspecified),100,117% (inactive),95.5% (inactive),0.855,0.505 (inactive),0.704 (inactive),2,0.021 (inactive),-0.0085 (inactive),0.0399 (inactive),-0.129
CCOc1nccc2c1nc(-c1nonc1N)n2CC,107,176% (inactive),86% (inactive),-0.885,0.225 (inactive),0.153 (inactive),4.5,0.429 (inactive),0 (inactive),-0.642 (inactive),-0.113
CN(C)CCCNc1nccc(-c2c(-c3ccc(F)cc3)nn3cc(C(F)(F)F)ccc23)n1,98.2,96.1% (inactive),93.5% (inactive),0.05,0.5 (inactive),2.64 (inactive),4,0.104 (inactive),-0.008 (inactive),0.443 (inactive),-0.332
NS(=O)(=O)c1ccc(-c2cc3ccncc3cc2OCc2ccccc2)cc1,218,144% (inactive),81% (inactive),-1.8,-0.345 (inactive),6.56 (active),4.5,0.0743 (inactive),-0.005 (inactive),-0.151 (inactive),-0.251
O/N=C1/CCc2cc(-c3nc(C4CCNCC4)[nH]c3-c3ccncc3)ccc21,105,174% (inactive),128% (inactive),0.995,0.24 (inactive),3.12 (inactive),1,0.00487 (inactive),0.001 (inactive),-1.26 (inactive),-0.635
Fc1cccc(COc2ccc(Nc3ncnc4cc(-c5ccc[nH]5)sc34)cc2Cl)c1,45.8,16.2% (inactive),66.5% (inactive),-1.57,0.215 (inactive),-0.371 (inactive),3,0.034 (inactive),-0.0045 (inactive),-0.761 (inactive),-0.0837
